A selection: hits, their analogues and other compounds. The true share with any hit is near 1.3%.
COUP-TFII inh: NR2F2 transcriptional activity inhibitors, primary screen, cell-based, luciferase reporter, HEK293T, luminescence; COUP transcription factor 2 (Homo sapiens), P24468; HEK293T NGFI-A luciferase reporter; inhibition, % at 8.6 µM; hit rate 0.7% among 370,000;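 active = inhibition above a per-plate cutoff, mean inhibition of test wells between control levels plus 3 SD, cut at about 38% in these data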;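 also: cells cotransfected with COUP-TFII expression vector driving the NGFI-A reporter; 0% = median of COUP-TF2 test wells and 100% = reporter-only cells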
Gli-Sufu antag: Gli-Sufu pathway antagonists, primary screen, luciferase luminescence, Sufu-KO-LIGHT cells, uHTS; hit rate 0.74% among 340,000; AID 588413, 2011; inhibition, % at 5 µM; Sufu-KO-LIGHT fibroblasts, Gli luciferase reporter luminescence;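 active = inhibition above about 55%, limit read from the data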;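 also: 0% = DMSO-treated cells and 100% = wells with medium but no cells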
NCOA2 inhibitor: inhibition of GAL4-SRC2 driven luciferase reporter, primary screen, SRC2 inhibitor project, cell-based, luminescence; HEK293 GAL4-SRC2 luciferase reporter; inhibition, % at 9 µM; AID 651957, 2012; Nuclear receptor coactivator 2 (Homo sapiens), Q15596; hit rate 0.17% among 370,000;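 active = inhibition above the mean inhibition of all tested compounds plus 3 SD, set per campaign, cut at about 52% in these data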;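 also: 0% = DMSO treated cells and 100% = cells given Gossypol at 36 µM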
SRC3 inh: SRC3 coactivator transcriptional activity inhibitors, primary screen, cell-based, luminescence; HEK293 GAL4-SRC3 luciferase reporter; hit rate 0.17% among 360,000; inhibition, % at 3.6 µM; AID 588352, 2011; Nuclear receptor coactivator 3 (Homo sapiens), Q9Y6Q9;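 active = inhibition above a per-campaign cutoff, the mean of all compounds plus 3 SD, cut at about 60% in these data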;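 also: 0% = DMSO-treated cells and 100% = gossypol-treated cells at 36 µM; higher means less SRC3-driven luciferase light from the GAL4 reporter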
NCOA1 inh: SRC1 coactivator transcriptional activity inhibitors, primary screen, cell-based, luminescence; Nuclear receptor coactivator 1 (Homo sapiens), Q15788; HEK293 GAL4-SRC1 luciferase reporter; inhibition, % at 3.6 µM; hit rate 0.12% among 360,000;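 active = inhibition above the campaign mean plus 3 SD, with each screening campaign given its own cutoff, cut at about 60% in these data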;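 also: 0% = DMSO treated cells and 100% = gossypol at 36 µM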
Target sequence (Q15788 whole entry, looked up, the tested form may be a part): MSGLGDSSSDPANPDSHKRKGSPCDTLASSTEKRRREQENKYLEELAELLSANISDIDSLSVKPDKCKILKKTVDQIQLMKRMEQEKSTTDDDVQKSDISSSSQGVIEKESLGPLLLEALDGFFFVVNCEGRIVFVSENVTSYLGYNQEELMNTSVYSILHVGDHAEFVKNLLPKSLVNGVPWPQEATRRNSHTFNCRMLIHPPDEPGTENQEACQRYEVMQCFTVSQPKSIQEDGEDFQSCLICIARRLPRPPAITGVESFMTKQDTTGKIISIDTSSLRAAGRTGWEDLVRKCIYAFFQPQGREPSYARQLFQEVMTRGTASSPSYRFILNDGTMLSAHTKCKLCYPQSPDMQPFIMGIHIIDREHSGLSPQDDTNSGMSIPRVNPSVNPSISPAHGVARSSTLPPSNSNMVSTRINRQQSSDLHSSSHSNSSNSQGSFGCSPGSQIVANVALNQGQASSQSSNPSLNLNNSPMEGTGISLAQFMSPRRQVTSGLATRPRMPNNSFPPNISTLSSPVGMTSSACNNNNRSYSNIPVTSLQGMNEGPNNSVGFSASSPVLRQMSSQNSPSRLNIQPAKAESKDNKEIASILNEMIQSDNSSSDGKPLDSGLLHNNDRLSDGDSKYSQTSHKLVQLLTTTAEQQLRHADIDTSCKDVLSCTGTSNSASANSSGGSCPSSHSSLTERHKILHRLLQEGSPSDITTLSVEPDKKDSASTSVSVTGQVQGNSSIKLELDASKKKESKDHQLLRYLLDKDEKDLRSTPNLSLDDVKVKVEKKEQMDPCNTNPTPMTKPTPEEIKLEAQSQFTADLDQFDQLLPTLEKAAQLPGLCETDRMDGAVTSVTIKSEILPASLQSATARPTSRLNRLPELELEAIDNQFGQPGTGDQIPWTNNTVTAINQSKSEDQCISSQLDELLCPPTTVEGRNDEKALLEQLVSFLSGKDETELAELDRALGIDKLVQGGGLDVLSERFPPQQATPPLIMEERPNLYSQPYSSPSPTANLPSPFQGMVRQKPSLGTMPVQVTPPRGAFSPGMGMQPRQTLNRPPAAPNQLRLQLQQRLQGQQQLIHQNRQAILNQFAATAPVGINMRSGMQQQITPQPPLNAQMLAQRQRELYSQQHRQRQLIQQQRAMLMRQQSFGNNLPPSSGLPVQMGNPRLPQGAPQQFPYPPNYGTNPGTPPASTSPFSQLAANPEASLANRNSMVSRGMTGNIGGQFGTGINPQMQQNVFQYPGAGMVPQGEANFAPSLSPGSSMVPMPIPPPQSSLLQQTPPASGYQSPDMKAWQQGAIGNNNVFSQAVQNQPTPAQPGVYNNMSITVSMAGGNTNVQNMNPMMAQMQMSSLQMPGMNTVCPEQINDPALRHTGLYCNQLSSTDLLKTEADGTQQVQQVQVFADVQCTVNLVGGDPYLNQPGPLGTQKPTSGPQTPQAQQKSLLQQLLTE
LRH-1 inv ag: LRH-1 (NR5A2) inverse agonists, primary screen, cell-based, luminescence, HEK293T, StAR-luciferase reporter; Nuclear receptor subfamily 5 group A member 2 (Homo sapiens), O00482; LRH-1 transfected, 24 h; inhibition, % at 3.6 µM; hit rate 0.13% among 360,000;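 active = inhibition above the mean inhibition of all tested compounds plus 3 SD, cut at about 73% in these data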;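 also: 0% = DMSO wells and 100% = reporter-only cells lacking LRH-1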
Gal4-VP16 ctr: Gal4-VP16 luciferase reporter inhibitors, counter-screen for COUP-TFII antagonist project, cell-based, luminescence, HEK293. shares compounds with COUP-TFII inh. inhibition, % at 8.5 µM. hit rate 25% among 2,500; in the data active = inhibition above about 13%
NR2F2 inh conf: NR2F2 transcriptional activity inhibitors, confirmation, cell-based, luciferase reporter, HEK293, triplicate; HEK293 NGFI-A luciferase reporter, luminescence; shares compounds with COUP-TFII inh; AID 687008, 2013; hit rate 45% among 2,500; inhibition, % at 8.5 µM;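 active = mean inhibition over three repeats above a set limit taken from the earlier primary screen, cut at about 38% in these data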;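 also: 100% = cells given the luciferase reporter alone without the COUP-TF2 vector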
An asterisk follows results filed as active; / = not tested or not shown; ! = a repeat was not active.

SMILES	COUP-TFII inh	Gli-Sufu antag	NCOA2 inhibitor	SRC3 inh	NCOA1 inh	LRH-1 inv ag	Gal4-VP16 ctr	NR2F2 inh conf
C=C(C=O)CC1CC(O)[C@]2(C)OC3CC4OC5C[C@]6(C)O[C@]7(C)CCC8OC9C[C@]%10(C)OC%11C(C)=CC(=O)OC%11CC%10OC9C[C@@H](C)C8OC7CC6O[C@]5(C)C/C=C\C4OC3CC2O1 (stereo not given in full)	75.7*	/	/	/	/	/	0.8	9.0
Clc1cc(Cl)cc(CN2Cc3cc(Br)ccc3-n3nncc3C2)c1	0.4	/	-10.9	/	/	/	/	/
CC1CCC/C=C/C2CC(O)CC2C(O)/C=C/C(=O)O1 (stereo not given)	59.3*	87.6*	26.3	59.1	8.8	76.9*	7.7	34.5
COC(=O)C1=C(c2ccc(-c3ccccc3)c(F)c2)C[C@@H]2CC[C@H]1N2C(=O)N1CCOCC1	70.6*	19.6	25.1	30.0	28.8	40.5	-9.3	36.1
CCCNS(=O)(=O)c1ccc(OCC(=O)N2CCN(Cc3ccc4c(c3)OCO4)CC2)c(C)c1	45.7*	47.8	25.6	12.6	14.3	31.0	1.3	21.4
CC(=O)C1=C(C)OC2=C(C(=O)CCC2)[C@@]12C(=O)N(C)c1ccccc12	-6.5	/	-0.5	/	/	/	/	/
Oc1ccc(-[n+]2c(-c3ccccc3)cc(-c3ccccc3)cc2-c2ccccc2)cc1	62.2*	42.8	37.2	-47.8	16.7	33.9	8.3	51.0*
O=S(=O)(c1ccc(Cl)cc1)N1Cc2ccc(Br)cc2-n2nncc2C1	9.1	/	19.5	/	/	/	/	/
COc1ccc(-n2nnnc2C(c2cc3ccccc3o2)N2CCC(n3c(=O)[nH]c4ccccc43)CC2)cc1 (stereo not given)	98.9*	/	41.7	59.5	37.0	44.2	-3.3	60.3*
CC(=O)OC1C(=O)OCC23CCC4(C)OC4C2OC2CC(OC(=O)C=CC=CC(=O)OCCC1C)C3(C)C21CO1 (stereo not given)	89.0*	88.7*	71.8*	92.5*	95.6*	98.1*	10.4	86.1*
CCOC(=O)[C@]12Cc3cc(Cl)ccc3[C@H]1N(C1CCCCC1)C(=O)c1cc(OC)ccc12	59.2*	/	-2.3	/	/	96.6*	52.9*	60.0*
COc1ccc(-[n+]2c(-c3ccccc3)cc(-c3ccccc3)cc2-c2ccccc2)cc1	57.3*	83.3*	20.9	/	/	/	19.6*	60.4*
CC(C)C(O)(C(=O)OCC1=CCN2CCC(O)C12)C(C)O (stereo not given)	6.1	/	-13.7	-19.9	10.3	4.7	/	/
C[C@H](NC(=O)OCc1ccccc1)C(=O)NC(Cc1ccccc1)P(=O)(Oc1ccccc1)Oc1ccccc1 (stereo not given in full)	-3.6	/	-28.2	/	/	/	/	/
O=c1[nH]c2ccccc2n1C1CCN(C(c2ccccc2OC(F)(F)F)c2nnnn2Cc2ccccc2)CC1 (stereo not given)	42.0*	/	33.1	37.0	33.7	-5.6	14.9*	27.7
CC[C@]12CCN(CC3(O)CC3)C(Cc3ccc(O)cc31)C2(C)C	5.3	/	20.0	/	/	/	/	/
NC(=S)c1cn(C2OC(CO)C(O)C2O)c2ncnc(N)c12 (stereo not given)	68.2*	-48.9	71.2*	88.3*	88.5*	94.4*	52.7*	68.1*
CN(C)c1ccc(/C=C/c2cc[n+](C)c3ccccc23)cc1	84.3*	87.4*	-80.2	66.7*!	68.0*!	86.4*	23.1*	81.7*
Oc1ccccc1-[n+]1c(-c2ccccc2)cc(-c2ccccc2)cc1-c1ccccc1	6.9	24.0	-12.0	9.0	7.0	10.7	/	/
CCC(=NCCc1c[nH]c2ccccc12)c1c(O)n(-c2ccc(C)cc2)c(=O)[nH]c1=O	-3.0	-7.0	-10.7	0.0	-14.8	-8.1	/	/
C[C@H]1CCC[C@H](O)CCCCCc2cc(O)cc(O)c2C(=O)O1	22.2	2.7	5.0	22.5	26.6	-1.1	/	/
NC(=O)c1cn(C2OC(CO)C(O)C2O)c2ncnc(N)c12 (stereo not given)	72.3*	86.7*	62.1*	89.4*	90.8*	97.7*	55.6*	86.0*
COC1CC2C=C(C)C=CC=CC(=O)NC(c3ccccc3)CC=CCCC(O)CC(=O)C2=C1O (stereo not given)	71.8*	/	-41.8	78.1*	40.5	98.9*	50.1*	72.5*
N#CCCC#N	-2.8	/	-13.0	/	/	/	/	/
Cc1ccccc1C(=O)NCCN1CCC2(CC1)C(=O)NCN2c1ccccc1	3.2	/	22.5	/	/	/	/	/
SMILES	COUP-TFII inh	Gli-Sufu antag	NCOA2 inhibitor	SRC3 inh	NCOA1 inh	LRH-1 inv ag	Gal4-VP16 ctr	NR2F2 inh conf
CCOC(=O)[C@]12Cc3cc(OC)ccc3[C@H]1N(C)C(=O)c1cc(OC)ccc12	15.3	/	11.4	/	/	16.6	/	/
CC1=C(N2CC2)C(=O)C(CO)=C(N2CC2)C1=O	-1.4	27.6	14.2	58.1	51.6	21.5	/	/
CN1C(=O)NC(=O)C(N=Nc2ccc(Cl)cc2)C1=O (stereo not given)	-37.7	34.1	-49.5	-43.5	-33.8	-37.6	/	/
O=C(Nc1ccccc1)c1cccn(Cc2ccccc2)c1=O	8.4	-33.6	1.1	-20.8	-46.3	-43.0	/	/
COc1ccc(CC2=NCCc3cc(OC)c(OC)cc32)cc1OC	-6.2	/	-11.3	-4.0	16.0	-9.7	/	/
C[n+]1ccc(-c2ccccc2)c2ccccc21	40.0*	45.6	11.8	19.6	-6.3	31.5	-2.0	13.7
COc1cccc(C(c2nnnn2-c2c(C)cccc2C)N2CCC(n3c(=O)[nH]c4ccccc43)CC2)c1OC (stereo not given)	29.4	/	-7.9	-0.3	15.1	34.6	/	/
CC1=CC2OC3CC4OC(=O)C=CC=CC(C(C)O)OCC(O)C(C)CC(=O)OCC2(CC1O)C4(C)C31CO1 (stereo not given)	89.8*	89.6*	71.3*	93.5*	94.9*	98.5*	23.1*	92.7*
O=C(O)CCl	13.1	/	3.0	/	/	/	/	/

Source: PubChem BioAssay (several laboratories)
